An excerpt weighted towards active compounds, which were near 8.1% of everything screened.
MITF inhib – MITF inhibition; TRPM1 promoter luciferase, luminescence, 24 h; inhibition, % (concentration not given with the values); 37,000 compounds, 0.28% hits; AID 2240; in the data active = inhibition above about 85%; inconclusive = no clear call, values can overlap the other calls; inactive = below about 68%;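 note: human melanocyte line stably carrying TRPM1 promoter luciferase reporter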
NOMO-1 viab – STK33 inhibitor candidate reducing NOMO-1 cell viability; inhibition, % (concentration not given with the values); NOMO-1 AML viability, CellTiter-Glo luminescence, 72 h; 37,000 compounds, 7.5% hits; AID 2330; in the data active = inhibition above about 80%; inconclusive = no clear call, values can overlap the other calls
Shh pathway inh – blocks Sonic Hedgehog signaling; Shh-LIGHT2 Gli-luciferase reporter, 30 h; inhibition, % (no concentration beside the values); 22,000 compounds, 2.1% hits; AID 2313;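 active = mean inhibition across valid replicates above about 65%, limit read from the data; inconclusive = mean under the limit, yet half or more replicates past it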;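 note: pathway switched on by Shh-conditioned medium diluted 1 in 25 in low serum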
PD-1 reversal – reversal of PD-1 mediated T-cell inhibition. primary human CD4 T cells, PD-L1 beads, CellTiter-Glo 96 h. activation, % (test concentration not listed). 29,000 tested, under 10 active. AID 2316; call rule not given here
Hits are given with their value; – = inactive; ? = inconclusive; · = no result shown.

SMILES	MITF inhib	NOMO-1 viab	Shh pathway inh	PD-1 reversal
CC1(C)CC(=O)C2=C(C1)N(CC1CCCO1)C(=O)C2(NC(=O)c1ccccc1)C(F)(F)F (stereo not given)	–	–	·	–
COc1ccc(S(=O)(=O)N(CC(=O)O)c2ccc(Cl)cc2)cc1	–	–	·	·
COc1ccc(S(=O)(=O)N(CCO)c2ccccc2CN(C)C/C=C/c2ccc(Cl)cc2)cc1	–	83	–	–
C[C@@H]1CN([C@@H](C)CO)C(=O)c2cccc(NC(=O)Nc3ccccc3)c2O[C@H]1CN(C)CC1CCCCC1	–	93	–	·
CC(C)(C)C1CCc2c(sc3nc(-c4cccs4)oc(=O)c23)C1 (stereo not given)	–	108	–	–
COC(=O)COc1cccc(NC(=O)c2ccc(C)cc2)c1	–	115.8	·	·
C=C1C(=O)O[C@H]2CC(C)C3CC[C@@]4(C)O[C@@]34CC12 (stereo not given in full)	·	·	–	·
CSc1ccccc1NC(=O)C(C)n1nc([N+](=O)[O-])c(Br)c1C (stereo not given)	–	–	·	–
CC(C)(C)c1ccc(OCC(N)=NC(=O)c2ccc(OC(F)(F)F)cc2)cc1	–	136	·	–
C[C@H]1CN([C@@H](C)CO)C(=O)Cc2cc(NC(=O)Nc3ccccc3)ccc2O[C@H]1CN(C)Cc1ccc(C(F)(F)F)cc1	–	127	–	·
O=S(=O)(c1cccc(-c2nnc(-c3ccccc3)o2)c1)N1CCCC1	–	–	–	–
CC(C)(C)c1ccc(C(=O)C(C#N)=C2SCCCS2)cc1	–	109.5	·	–
O=C(CC1(O)C(=O)N(Cc2ccc(Cl)cc2)c2ccc(Cl)cc21)c1ccco1 (stereo not given)	–	114	·	–
C[C@@H]1CN([C@@H](C)CO)C(=O)Cc2cc(NS(=O)(=O)c3ccccc3)ccc2O[C@@H]1CN(C)Cc1ccc(C(F)(F)F)cc1	–	–	–	·
Cc1ccc(-c2nnc(SCc3ccccc3C#N)n2-c2ccccc2)cc1Cl	–	–	·	–
COc1cc(CO)cc(I)c1OCc1cccc(C(=O)O)c1	–	–	·	–
O=C(CC1Nc2cccc3cccc(c23)NC1=O)Nc1cccc([N+](=O)[O-])c1 (stereo not given)	–	–	·	–
COc1c(O)c2c(=O)cc(OC)c3c4c(OC)cc(=O)c5c(O)c(OC)c(C[C@@H](C)OC(=O)c6ccccc6)c(c(c1C[C@@H](C)OC(=O)Oc1ccc(O)cc1)c23)c54	–	142	72	–
O=c1c2ccccc2nc(/C=C/c2cc(Br)ccc2O)n1CCCO	102	108	·	–
Cc1csc2sc(COC(=O)Nc3ccccc3)c(C)c12	–	120	?	–
O=C(COc1cccc(NC(=O)c2ccc(Cl)cc2)c1)c1ccccc1	–	–	·	·
C[C@@H]1CN([C@H](C)CO)C(=O)c2cc(NS(=O)(=O)c3ccc(F)cc3)ccc2O[C@H]1CN(C)Cc1ccc(C(F)(F)F)cc1	–	81	·	–
C[C@@H]1CN([C@H](C)CO)C(=O)c2cccc(NC(=O)Nc3ccc(C(F)(F)F)cc3)c2O[C@@H]1CN(C)S(=O)(=O)c1ccc(Cl)cc1	–	117	–	–
Cc1noc(C)c1S(=O)(=O)N(C)C[C@@H]1Oc2ccc(NC(=O)C3CC3)cc2CC(=O)N([C@H](C)CO)C[C@@H]1C	–	–	69.7	·
C[C@H]1CN([C@@H](C)CO)C(=O)c2cc(NS(=O)(=O)c3ccc(F)cc3)ccc2O[C@@H]1CN(C)Cc1ccc(C(F)(F)F)cc1	–	–	–	–
SMILES	MITF inhib	NOMO-1 viab	Shh pathway inh	PD-1 reversal
CCOC(=O)c1c(CN(CC)CC)oc2ccc(OC)cc12	–	–	–	–
CCn1c(SCC(=O)Nc2cccc(C(F)(F)F)c2)nnc1-c1c[nH]c2ccccc12	–	–	·	–
Cc1ccc(-c2nc3cc(NC(=O)COc4ccccc4Cl)ccc3o2)c(C)c1	–	–	·	·
C[C@H](CO)N1C[C@H](C)[C@H](CN(C)S(=O)(=O)c2ccc(F)cc2)Oc2c(NC(=O)Nc3ccc(F)cc3)cccc2C1=O	–	–	100.6	·
Cc1c(O)c(-c2ccccc2)c(=O)n(-c2ccccn2)c1-c1ccccc1	–	–	–	–
C[C@@H]1CN([C@H](C)CO)C(=O)c2cc(NC(=O)Cc3cn(C)c4ccccc34)ccc2O[C@H]1CN(C)Cc1ccc(C(F)(F)F)cc1	–	–	·	–

Bioassay records: PubChem, Broad Institute
